Assay results published in PubChem BioAssay (NCI).
This is part of a sample that, as a whole, favours compounds with a hit. Of some 79,000 tested, about 15% had one in any assay. Calls of active or inactive are those of the source. No stated cut-off is given here; in the data, active means growth inhibition above about 70%; inactive means the rest.

Legend:
[1] = NCI Yeast Anticancer Drug Screen. Data for the rad52 strain (AID 147);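 further: 0% = growth of vehicle-treated control cultures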; settings: S. cerevisiae rad52 mutant growth inhibition, active compounds read high
Method in brief: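 Compounds are applied to a genetically defined yeast strain lacking normal DNA damage repair, and inhibition of growth is expressed relative to cultures given vehicle only.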

[2] = NCI Yeast Anticancer Drug Screen. Data for the wt1 strain (AID 149);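 further: 0% = growth of vehicle-treated wt1 cultures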; settings: S. cerevisiae wt1 strain (SPY 50644) growth inhibition, active compounds read high
Method in brief: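 Yeast wt1 strain exposed to compounds; growth inhibition measured relative to vehicle-treated controls.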

[3] = NCI Yeast Anticancer Drug Screen. Data for the rad50EPP+ strain (AID 151);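 further: 0% = growth of vehicle-treated control cultures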; settings: S. cerevisiae rad50 mutant strain, active compounds read high
Method in brief: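 Compounds were applied to the rad50EPP+ yeast strain, which bears a defined DNA repair alteration, and growth inhibition was determined relative to vehicle-treated cultures.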

[4] = NCI Yeast Anticancer Drug Screen. Data for the mgt1 strain (AID 153); settings: S. cerevisiae mgt1 mutant growth inhibition, active compounds read high
Method in brief: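 Strain: mgt1 yeast, one of a set carrying defined DNA damage repair or cell cycle control alterations. Compound-treated growth compared with vehicle.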

[5] = NCI Yeast Anticancer Drug Screen. Data for the rad50 strain (AID 155);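 further: 0% = growth of vehicle-only cultures of the same strain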; settings: S. cerevisiae rad50 strain growth inhibition, active compounds read high
Method in brief: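 Yeast carrying a defined DNA repair defect were exposed to test compounds, and growth was compared with vehicle-treated controls to give percent inhibition.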

[6] = NCI Yeast Anticancer Drug Screen. Data for the mec2-1 strain (AID 157); settings: S. cerevisiae mec2-1 strain, active compounds read high
Method in brief: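 Strain: mec2-1 (DNA repair/cell cycle alteration). Compound exposure, then growth measured; inhibition expressed relative to vehicle.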

[7] = NCI Yeast Anticancer Drug Screen. Data for the rad14 strain (AID 159);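 further: 0% = growth of vehicle-treated control cultures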; settings: S. cerevisiae rad14 strain growth inhibition, active compounds read high
Method in brief: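 Yeast cells carrying a defined DNA-repair defect were exposed to compounds, and growth inhibition was calculated relative to vehicle-treated control cultures.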

[8] = NCI Yeast Anticancer Drug Screen. Data for the sgs1 mgt1 strain (AID 161);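 further: 0% = growth of cultures given vehicle only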; settings: S. cerevisiae sgs1 mgt1 strain, active compounds read high
Method in brief: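 Test agents were incubated with a DNA-repair-mutant yeast strain. Growth was then read and compared against vehicle-treated controls.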

[9] = NCI Yeast Anticancer Drug Screen. Data for the CLN2oe strain (AID 163);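 further: 0% = growth of vehicle-only control cultures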; settings: S. cerevisiae CLN2oe strain, active compounds read high
Method in brief: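 Growth of a genetically modified yeast strain is measured after compound exposure and compared with cultures given vehicle alone.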

[10] = NCI Yeast Anticancer Drug Screen. Data for the cln2 rad14 strain (AID 165);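 further: 0% = growth equal to vehicle treated cultures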; settings: S. cerevisiae cln2 rad14 strain, active compounds read high
Method in brief: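 Compounds are applied to the cln2 rad14 yeast strain, and growth is then compared with that of vehicle-treated cultures to give inhibition.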

[11] = NCI Yeast Anticancer Drug Screen. Data for the bub3 strain (AID 167); settings: S. cerevisiae bub3 mutant strain, active compounds read high
Method in brief: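 Compounds were applied to a genetically altered yeast strain carrying a cell-cycle control defect. Growth inhibition was scored against vehicle-treated controls.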

[12] = NCI Yeast Anticancer Drug Screen. Data for the wt2 strain (AID 169);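 further: 0% = growth of vehicle-treated yeast cultures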; settings: S. cerevisiae wt2 strain growth inhibition, active compounds read high
Method in brief: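 This strain belongs to a panel of yeast strains with defined genetic alterations in DNA damage repair or cell cycle control. Compounds are applied, and growth inhibition is measured against vehicle-treated cultures.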

[13] = NCI Yeast Anticancer Drug Screen. Data for the mlh1 strain (AID 171);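 further: 0% = growth of vehicle-treated control cultures of the same strain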; settings: S. cerevisiae mlh1 strain growth inhibition, active compounds read high
Method in brief: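 Growth of the mutant yeast strain after compound exposure, expressed as inhibition relative to vehicle-only controls.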

[14] = NCI Yeast Anticancer Drug Screen. Data for the sgs1 strain (AID 173);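 further: 0% = growth of vehicle-only control cultures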; settings: S. cerevisiae sgs1 mutant, active compounds read high
Method in brief: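 Growth of a yeast strain bearing a defined genetic alteration is measured after compound treatment. Inhibition is expressed relative to vehicle-only controls.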

[15] = NCI Yeast Anticancer Drug Screen. Data for the mlh1 rad18 strain (AID 175); settings: S. cerevisiae mlh1 rad18 strain growth inhibition, active compounds read high
Method in brief: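 Read-out is yeast growth inhibition, calculated against vehicle-only controls. The compound was applied to a strain engineered with DNA damage repair alterations.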

[16] = NCI Yeast Anticancer Drug Screen. Data for the rad18 strain (AID 177); settings: S. cerevisiae rad18 mutant growth inhibition, active compounds read high
Method in brief: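 Growth of the mutant yeast strain after compound exposure, normalised to vehicle-only cultures.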

[17] = at 5.0 µM (retest, dose inferred, filed as 0.5)
[18] = at 50.0 µM (retest, dose inferred, filed as 5.0)

Measured: growth inhibition

O=C1C(=O)c2ccccc2C=C1[N+](=O)[O-]
active: [1]; at 33.0 µM 70% | [1]; at 100.0 µM 91% | [5]; at 100.0 µM 82% | [7]; at 100.0 µM 86% | [8]; [18] 77% | [8]; at 50.0 µM 73.7% | [12]; at 100.0 µM 75% | [13]; at 100.0 µM 83% | [14]; at 100.0 µM 92% | [16]; at 11.0 µM 89% | [16]; at 33.0 µM 94% | [16]; at 100.0 µM 95%
inactive: [1]; at 1.2 µM 3% | [1]; at 3.7 µM 11% | [1]; at 11.0 µM 26% | [2]; at 1.2 µM 3% | [2]; at 3.7 µM 5% | [2]; at 11.0 µM 9% | [2]; at 33.0 µM 15% | [2]; at 100.0 µM 26% | [3]; at 1.2 µM -1% | [3]; at 3.7 µM -1% | [3]; at 11.0 µM 5% | [3]; at 33.0 µM 15% | [3]; at 100.0 µM 29% | [4]; at 1.2 µM 2% | [4]; at 3.7 µM 10% | [4]; at 11.0 µM 9% | [4]; at 33.0 µM 15% | [4]; at 100.0 µM 58% | [5]; at 1.2 µM 0% | [5]; at 3.7 µM 9% | [5]; [17] -12% | [5]; at 11.0 µM 12% | [5]; at 33.0 µM 36% | [5]; [18] 30% | [5]; at 50.0 µM 50.5% | [6]; at 1.2 µM 2% | [6]; at 3.7 µM 5% | [6]; [17] 8% | [6]; at 11.0 µM 13% | [6]; at 33.0 µM 18% | [6]; [18] 13% | [6]; at 50.0 µM 29.4% | [6]; at 100.0 µM 35% | [7]; at 1.2 µM 2% | [7]; at 3.7 µM 17% | [7]; at 11.0 µM 15% | [7]; at 33.0 µM 37% | [8]; [17] 14% | [9]; at 1.2 µM 2% | [9]; at 3.7 µM 3% | [9]; at 11.0 µM 9% | [9]; at 33.0 µM 17% | [9]; at 100.0 µM 23% | [10]; [17] -13% | [10]; [18] 14% | [10]; at 50.0 µM 16.8% | [11]; at 1.2 µM 0% | [11]; at 3.7 µM 3% | [11]; [17] -14% | [11]; at 11.0 µM 1% | [11]; at 33.0 µM 4% | [11]; [18] 8% | [11]; at 50.0 µM 8.85% | [11]; at 100.0 µM 49% | [12]; at 1.2 µM 2% | [12]; at 3.7 µM 6% | [12]; at 11.0 µM 11% | [12]; at 33.0 µM 28% | [13]; at 1.2 µM 1% | [13]; at 3.7 µM 1% | [13]; at 11.0 µM 3% | [13]; at 33.0 µM 22% | [14]; at 1.2 µM 4% | [14]; at 3.7 µM 11% | [14]; at 11.0 µM 30% | [14]; at 33.0 µM 65% | [15]; [17] 0% | [15]; [18] 64% | [15]; at 50.0 µM 68.8% | [16]; at 1.2 µM 22% | [16]; at 3.7 µM 54%

COc1cc(C(=O)/C=C/c2ccccc2O)ccc1O
inactive: [1]; at 1.2 µM -11% | [1]; at 3.7 µM 55% | [2]; at 1.2 µM -11% | [3]; at 1.2 µM 11% | [4]; at 1.2 µM 9% | [5]; at 1.2 µM 10% | [5]; at 3.7 µM 32% | [5]; [17] 33% | [6]; at 1.2 µM -7% | [7]; at 1.2 µM -6% | [7]; at 3.7 µM 62% | [8]; [17] -4% | [9]; at 1.2 µM 19% | [9]; at 3.7 µM 42% | [10]; [17] 42% | [11]; at 1.2 µM -20% | [11]; at 3.7 µM 53% | [12]; at 1.2 µM -24% | [12]; at 3.7 µM 50% | [13]; at 1.2 µM 1% | [13]; at 3.7 µM 62% | [14]; at 1.2 µM 8% | [14]; at 3.7 µM 26% | [16]; at 1.2 µM 1% | [16]; at 3.7 µM 47%
active: [1]; at 11.0 µM 98% | [1]; at 33.0 µM 98% | [1]; at 100.0 µM 98% | [2]; at 3.7 µM 73% | [2]; at 11.0 µM 98% | [2]; at 33.0 µM 99% | [2]; at 100.0 µM 98% | [3]; at 3.7 µM 89% | [3]; at 11.0 µM 99% | [3]; at 33.0 µM 99% | [3]; at 100.0 µM 98% | [4]; at 3.7 µM 84% | [4]; at 11.0 µM 98% | [4]; at 33.0 µM 99% | [4]; at 100.0 µM 98% | [5]; at 11.0 µM 98% | [5]; at 33.0 µM 98% | [5]; [18] 98% | [5]; at 50.0 µM 93.2% | [5]; at 100.0 µM 98% | [6]; at 3.7 µM 78% | [6]; [17] 80% | [6]; at 11.0 µM 99% | [6]; at 33.0 µM 98% | [6]; [18] 99% | [6]; at 50.0 µM 94.4% | [6]; at 100.0 µM 98% | [7]; at 11.0 µM 99% | [7]; at 33.0 µM 98% | [7]; at 100.0 µM 98% | [8]; [18] 98% | [8]; at 50.0 µM 94.4% | [9]; at 11.0 µM 99% | [9]; at 33.0 µM 99% | [9]; at 100.0 µM 98% | [10]; [18] 98% | [10]; at 50.0 µM 92.8% | [11]; [17] 76% | [11]; at 11.0 µM 99% | [11]; at 33.0 µM 99% | [11]; [18] 97% | [11]; at 50.0 µM 94.2% | [11]; at 100.0 µM 98% | [12]; at 11.0 µM 99% | [12]; at 33.0 µM 99% | [12]; at 100.0 µM 98% | [13]; at 11.0 µM 99% | [13]; at 33.0 µM 99% | [13]; at 100.0 µM 98% | [14]; at 11.0 µM 99% | [14]; at 33.0 µM 99% | [14]; at 100.0 µM 99% | [15]; [17] 79% | [15]; [18] 98% | [15]; at 50.0 µM 91.8% | [16]; at 11.0 µM 98% | [16]; at 33.0 µM 98% | [16]; at 100.0 µM 98%
